“And” between values parts separate entries of the source, which are not always exact repeats. Equal values may be shown once. The source made the active and inactive calls.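 The calls were made as follows: active = compounds whose cell count with miR-34 switched on is under 0.7 times the count with it off; inactive = the rest.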
Test: viability loss with induced miR-34 in A549 – imaging, A549 dox-inducible miR-34, nuclei and caspase counts, primary screen (AID 1347080); also: test concentration not given here
Details: A549 miR-34 inducible, Hoechst nuclei count, 48 h; stronger effect = lower value; cell number ratio, induced over uninduced

| Structure (SMILES) | fold change |
| --- | --- |
| CC[N+](C)(C)Cc1ccccc1Br | 0.896 (inactive) |
| CCCc1ncc(C[n+]2ccccc2C)c(N)n1 | 0.899 (inactive) and 0.934 (inactive) and 0.817 (inactive) |
| CC[C@]12CCCN3CCc4c(n(c5ccccc45)C(=O)C1)[C@@H]32 | 0.89 (inactive) |
| C=C1c2cccc(O)c2C(O)=C2C(=O)[C@]3(O)C(O)=C(C(N)=O)C(=O)[C@@H](N(C)C)[C@@H]3[C@@H](O)[C@H]12 | 0.869 (inactive) and 0.999 (inactive) |
| Cc1c(N(C)C)c(=O)n(-c2ccccc2)n1C | 0.875 (inactive) and 0.837 (inactive) |
| Nc1ccc(S(=O)(=O)NC(=O)c2ccccc2)cc1 | 0.806 (inactive) and 0.919 (inactive) |
| Cc1ccsc1/C=C/C1=NCCCN1C | 0.892 (inactive) and 0.795 (inactive) |
| CC1(C)O[C@@H]2C[C@H]3[C@@H]4C[C@H](F)C5=CC(=O)CC[C@]5(C)[C@H]4[C@@H](O)C[C@]3(C)[C@]2(C(=O)CO)O1 | 0.775 (inactive) |
| Cc1cc(NC(=O)C2=C(O)c3ccccc3S(=O)(=O)N2C)no1 | 0.901 (inactive) and 0.859 (inactive) |
| CN1CCOC(c2ccccc2)c2ccccc2C1 (stereo not drawn) | 0.979 (inactive) and 0.925 (inactive) |
| CO[C@]12C[C@@H](COC(=O)c3cncc(Br)c3)CN(C)[C@@H]1Cc1cn(C)c3cccc2c13 | 0.861 (inactive) and 0.885 (inactive) and 0.895 (inactive) |
| CC(C)(O)c1ccccc1CC[C@@H](SCC1(CC(=O)O)CC1)c1cccc(/C=C/c2ccc3ccc(Cl)cc3n2)c1 | 0.896 (inactive) |
| O=C(O)c1ccccc1OP(=O)(O)O | 0.878 (inactive) |
